PubChem BioAssay (NCATS)
Values joined by “and” are separate entries in the source; they are usually repeats but may differ in a detail not shown here. Equal entries are not always repeated. Unmarked numbers belong to inactive results. Records with an inconclusive call do not appear. A call without a number means that no potency is given here. Active and inactive are the calls of the source. Unless noted, calls come from the whole dose curve; as a rule, active = well fitted curve in the direction sought with a large enough effect; inconclusive = small, poorly fitted or top-dose-only effect, or another doubt; inactive = no such curve, though single readings can be large; an effect the other way counts as inactive or inconclusive.

Experiments:
[1] = qHTS for differential inhibitors of proliferation of Plasmodium falciparum line 7G8 (AID 1815); settings: Plasmodium falciparum 7G8 proliferation inhibition; series mostly up to 28.7 µM;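 note: parasite growth measured after three days of incubation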; note: potency is the fitted concentration of half-maximal effect
[2] = qHTS for differential inhibitors of proliferation of Plasmodium falciparum line GB4 (AID 1816); settings: Potency: Plasmodium falciparum GB4 proliferation inhibition; series mostly up to 28.7 µM;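 note: parasite growth measured after 72 h incubation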; note: potency is the fitted concentration of half-maximal effect
[3] = qHTS for differential inhibitors of proliferation of Plasmodium falciparum line Dd2 (AID 1882); settings: Potency: Plasmodium falciparum Dd2 proliferation inhibition; series mostly up to 28.7 µM; note: nearly all actives have a fitted effect of over 65% in size; note: potency is the fitted concentration of half-maximal effect
Outline: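 SYBR Green DNA fluorescence (ex 485, em 535 nm) after overnight lysis quantifies parasite growth; compound exposure lasted 72 h at 37 C on infected red cells at 2.5% hematocrit, 0.3% parasitemia (final). Artemisinin 0.29 uM and vehicle wells define normalization.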

[4] = qHTS Assay for Modulators of Human Peripheral Myelin Protein 22 (PMP22) Expression/Activity (AID 1967; active = well fitted curve in the direction sought with a large enough effect in the signal ratio; the % refers to the signal ratio); settings: Cell-based PMP22 reporter, dual-color luciferase ratio, mouse Pmp22 promoter in mouse Schwann cells; series mostly up to 115 µM
Outline: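 Readout is the corrected green/red luminescence ratio after 24 h compound exposure, normalised to untreated cells (0%). Engineered MSC80 mouse Schwann cells express green luciferase from the mouse Pmp22 promoter and red luciferase from EF-alpha as internal control.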

[5] = biological target: RecQ-like DNA helicase BLM (Homo sapiens) (UniProt P54132); assay: qHTS Validation Assay for Inhibitors of Bloom's syndrome helicase (BLM) (AID 2364); settings: BLM helicase DNA unwinding, fluorescence, in vitro; series mostly up to 57.1 µM
Outline: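 BLM 50 nM in 25 mM Tris-HCl pH 8.0, 5 mM NaCl, 2 mM MgCl2, 1 mM DTT, 0.01% Tween-20, 2.5 ug/ml poly(dI-dC); 15 min cpd preinc, RT. Start: 200 nM forked DNA + 2 mM ATP (final). TAMRA read, 2 reads 2 h apart.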

[6] = biological target: Glucocorticoid receptor (Homo sapiens) (UniProt P04150); assay: GR-GFP Redistribution (AID 450;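 active = compounds whose dose series gives a full or clear partial fitted curve of increased nuclear translocation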; note: potency is the fitted concentration of half-maximal effect); settings: U2OS GR-GFP nuclear translocation, laser cytometry, 2 h
[7] = Primary qHTS for inhibitors of nuclear receptor binding SET domain protein 2 (NSD2) in an isogenic RCH-ACV NSD2 p.E1099K mutant (9B) (AID 1645876); settings: RCH-ACV (leukaemia line) NSD2 E1099K (9B) viability, CellTiter-Glo, 72 h; series mostly up to 44.9 µM; note: potency is the fitted concentration of half-maximal effect; nearly all actives have a fitted effect of over 70% in size
[8] = qHTS assay to identify inhibitors of the type 1 interferon - major histocompatibility complex class I in skeletal muscle: Counter screen cell viability and HiBit confirmation (AID 1347412); settings: iHSKM muscle cells + IFN-b, HiBiT or CellTiter-Glo, 24 h; for activity change, negative = inhibition: at 45.9 µM (top of the series); note: potency is the fitted concentration of half-maximal effect; for all read-outs here: nearly all actives have a fitted effect of over 60% in size
Outline: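 After 24 h with human IFN-beta (4 ng/ml) and compound titrations (top 46 uM final, 1:3, 12 points), HLA-B HiBit myoblasts were lysed for either Nano-Glo HiBiT luminescence or CellTiter Glo viability on paired plates.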

[9] = Primary qHTS to identify inhibitors of SARS-CoV-2 cell entry (AID 1645846; calls by dose curve; note: nearly all actives have a fitted effect of over 45% in size); settings: SARS-CoV-2 pseudovirus cell entry assay, luminescence; activity change, negative = inhibition: at 57.1 µM (top of the series) unless noted
Outline: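 Entry measured by luciferase signal 48 h after adding SARS-CoV-2-S pseudotyped MLV particles to HEK293-ACE2 cells preincubated 1 h with compounds. Normalisation: bald particles and spike particles.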

Chain of RecQ-like DNA helicase BLM (Homo sapiens) (P54132 whole entry, looked up): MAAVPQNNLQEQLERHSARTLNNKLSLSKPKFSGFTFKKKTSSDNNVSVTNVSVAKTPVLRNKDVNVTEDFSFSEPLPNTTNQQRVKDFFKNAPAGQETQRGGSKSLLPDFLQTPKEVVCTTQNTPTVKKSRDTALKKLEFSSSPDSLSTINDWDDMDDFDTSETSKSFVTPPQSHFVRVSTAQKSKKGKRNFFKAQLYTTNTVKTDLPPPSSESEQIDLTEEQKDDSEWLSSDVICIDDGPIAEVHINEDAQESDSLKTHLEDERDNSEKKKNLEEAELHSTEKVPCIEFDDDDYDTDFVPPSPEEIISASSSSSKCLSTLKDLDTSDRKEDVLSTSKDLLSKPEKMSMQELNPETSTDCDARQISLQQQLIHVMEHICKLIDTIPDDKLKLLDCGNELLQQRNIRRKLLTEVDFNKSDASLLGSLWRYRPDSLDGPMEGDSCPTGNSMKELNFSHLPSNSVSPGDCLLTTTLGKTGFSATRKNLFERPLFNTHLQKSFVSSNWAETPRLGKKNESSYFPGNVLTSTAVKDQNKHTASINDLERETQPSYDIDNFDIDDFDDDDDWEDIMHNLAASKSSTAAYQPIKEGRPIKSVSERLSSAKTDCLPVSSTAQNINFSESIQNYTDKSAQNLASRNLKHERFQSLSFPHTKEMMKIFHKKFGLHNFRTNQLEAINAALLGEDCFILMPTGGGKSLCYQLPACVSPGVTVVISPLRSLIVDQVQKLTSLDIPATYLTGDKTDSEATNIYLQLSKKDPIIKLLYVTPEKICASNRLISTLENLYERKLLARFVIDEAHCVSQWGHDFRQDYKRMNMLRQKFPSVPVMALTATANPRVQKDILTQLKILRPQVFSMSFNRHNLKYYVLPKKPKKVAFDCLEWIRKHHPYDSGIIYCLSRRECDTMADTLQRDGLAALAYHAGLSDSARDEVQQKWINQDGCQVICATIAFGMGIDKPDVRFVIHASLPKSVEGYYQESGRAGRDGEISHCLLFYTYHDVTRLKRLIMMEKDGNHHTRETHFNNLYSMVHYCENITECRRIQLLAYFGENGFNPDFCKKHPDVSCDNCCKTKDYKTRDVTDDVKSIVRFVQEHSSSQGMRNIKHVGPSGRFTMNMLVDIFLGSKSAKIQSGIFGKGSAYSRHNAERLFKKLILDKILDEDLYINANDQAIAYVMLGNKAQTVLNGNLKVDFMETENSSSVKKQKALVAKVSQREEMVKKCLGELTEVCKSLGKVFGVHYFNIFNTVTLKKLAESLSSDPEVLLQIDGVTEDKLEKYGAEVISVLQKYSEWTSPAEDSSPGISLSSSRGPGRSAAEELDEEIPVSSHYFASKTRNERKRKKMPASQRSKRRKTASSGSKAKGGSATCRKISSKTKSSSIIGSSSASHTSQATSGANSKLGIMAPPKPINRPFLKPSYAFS
Chain of Glucocorticoid receptor (Homo sapiens) (P04150 whole entry, looked up, the tested form may be a part): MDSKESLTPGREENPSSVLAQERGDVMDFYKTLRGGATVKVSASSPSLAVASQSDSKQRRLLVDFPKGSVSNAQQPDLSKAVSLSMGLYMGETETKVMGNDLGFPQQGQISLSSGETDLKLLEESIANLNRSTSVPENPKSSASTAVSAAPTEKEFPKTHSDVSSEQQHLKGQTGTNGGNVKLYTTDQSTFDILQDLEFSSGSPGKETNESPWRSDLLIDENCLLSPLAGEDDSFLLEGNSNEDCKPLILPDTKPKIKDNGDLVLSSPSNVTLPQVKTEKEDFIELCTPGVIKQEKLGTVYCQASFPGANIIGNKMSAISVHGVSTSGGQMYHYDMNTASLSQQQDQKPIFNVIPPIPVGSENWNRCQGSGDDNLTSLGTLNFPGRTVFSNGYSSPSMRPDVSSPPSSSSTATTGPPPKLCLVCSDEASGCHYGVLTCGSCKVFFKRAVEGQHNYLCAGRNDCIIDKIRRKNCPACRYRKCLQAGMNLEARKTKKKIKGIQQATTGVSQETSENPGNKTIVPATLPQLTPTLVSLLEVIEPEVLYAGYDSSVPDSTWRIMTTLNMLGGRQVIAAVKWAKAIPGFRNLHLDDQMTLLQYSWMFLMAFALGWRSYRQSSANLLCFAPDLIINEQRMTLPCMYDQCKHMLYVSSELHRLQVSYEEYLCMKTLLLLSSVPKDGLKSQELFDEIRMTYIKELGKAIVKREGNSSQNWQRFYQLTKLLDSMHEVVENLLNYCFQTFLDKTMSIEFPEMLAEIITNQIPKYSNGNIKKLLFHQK

In the case of `C[N+]1(C)C2CC(OC(=O)C(CO)c3ccccc3)CC1C1OC12` (stereo not drawn), the Potency [1] is reported as “inactive”, the Potency [2] is reported as “inactive” and the Potency [3] is reported as “inactive”. The outcome [4] was “inactive” and the outcome [5] was “inactive”.
In the case of `C#CCN(C)C(C)Cc1ccccc1` (stereo not drawn), the Potency [6] is reported as over 20.6 µM, the Potency [1] is reported as “inactive” and the Potency [2] is reported as “inactive”. The Potency [3] was “inactive”, the outcome [4] was “inactive” and the outcome [5] was “inactive”.
For `COC(=O)C(N)CCCN=C(N)N[N+](=O)[O-]` (stereo not drawn), the Potency [1] was “inactive”, the Potency [2] was “inactive” and the Potency [3] was “inactive”. The outcome [4] was “inactive”.
With `COc1ccc2c3c1O[C@H]1C(=O)CC[C@@]4(O)C(C2)N(CC2CC2)CCC314` (stereo partly drawn) the outcome [4] was “inactive”.
With `COc1ccc2c(c1O)-c1cccc3c1C(C2)N(C)CC3` (stereo not drawn) the Potency [1] was 8.91 µM (active), the Potency [2] was 8.91 µM (active) and the Potency [3] was 11.2 µM (active). The outcome [5] was “inactive”.
For `CCNC(=O)[C@H]1O[C@@H](n2cnc3c(N)ncnc32)[C@H](O)[C@H]1O`, the Potency [1] was “inactive”, the Potency [2] was “inactive” and the Potency [3] was “inactive”. For the same molecule, the outcome [4] was “inactive”.
With `NNCc1cccc(O)c1` the Potency [6] was over 46 µM and the Potency [1] was 12.6 µM (active).
For `C/C1=C/C[C@@H](/C(C)=C/c2csc(C)n2)OC(=O)C[C@H](O)C(C)(C)C(=O)[C@H](C)[C@@H](O)[C@@H](C)CCC1`, the Potency [7] was 0.0525 µM (active) and the activity change, negative = inhibition ([8]; Viability) was -15.3%.
With `CCC(CO)NC(=O)[C@@H]1C=C2c3cccc4[nH]cc(c34)C[C@H]2N(C)C1` (stereo partly drawn) the Potency [1] was 10 µM (active).
With `CCCN(CCC)C(=O)Cc1c(-c2ccc(Cl)cc2)nc2c(Cl)cc(Cl)cn12` the Potency [6] was over 46 µM and the outcome [4] was “inactive”.
With `Nc1ncnc2c1ncn2[C@@H]1O[C@H](COP(=O)(O)CP(=O)(O)OP(=O)(O)O)[C@H](O)[C@H]1O` the Potency [1] was “inactive”, the Potency [2] was “inactive” and the Potency [3] was “inactive”. For the same molecule, the outcome [4] was “inactive”.
With `C=CCN1CC[C@@]2(C)c3cc(O)ccc3CC1[C@@H]2C` the Potency [1] was 7.94 µM (active), the Potency [2] was 12.6 µM (active) and the outcome [4] was “inactive”. For the same molecule, the outcome [5] was “inactive”.
In the case of `C[C@H]1C2Cc3ccc(O)cc3[C@]1(C)CCN2CC1CC1`, the Potency [2] is reported as 11.2 µM (active), the Potency [3] is reported as 7.94 µM (active) and the outcome [4] is reported as “inactive”. For the same molecule, the outcome [5] was “inactive”.
In the case of `NCC#Cc1ccccc1`, the Potency [6] is reported as over 46 µM, the Potency [2] is reported as “inactive” and the Potency [3] is reported as “inactive”.
For `O=C1/C(=C\c2ccccc2)C[C@@]2(O)[C@H]3Cc4ccc(O)c5c4[C@@]2(CCN3CC2CC2)[C@H]1O5`, the Potency ([8]; HiBiT) was 3.52 µM (active).
With `CCC1/C=C/C=CCC(C)C(O)[C@@](C)(O)C(=O)C(C)C(O)C(C)C(=O)C(C)C(O)C(C)C=CC(=O)O[C@H]2C(C)C(CC1)O[C@]1(CCC(C)C(CC(C)O)O1)C2C` (stereo partly drawn) the activity change, negative = inhibition ([8]; HiBiT) was -31.9% and the activity change, negative = inhibition ([8]; Viability) was -23.7%.
In the case of `COc1cc(C=C(C#N)C#N)cc(O)c1O`, the Potency [6] is reported as over 46 µM and the Potency [2] is reported as 12.6 µM (active).
In the case of `CN1C[C@@H](CS(=O)(=O)N(C)C)C[C@@H]2c3cccc4c3c(cn4C)C[C@H]21`, the outcome [5] is reported as “inactive”.
In the case of `CC(C)(O)C1C2OC(=O)C1[C@]1(O)C[C@H]3O[C@]34C(=O)O[C@H]2[C@]14C` (stereo partly drawn) (tested in a mixture with another compound), the Potency [1] is reported as “inactive”, the Potency [2] is reported as “inactive” and the Potency [3] is reported as “inactive”.
With `CC1Cc2cc3c(cc2C(c2ccc(N)cc2)=NN1)OCO3` (stereo not drawn) the Potency [1] was 12.6 µM (active).
For `CCCN1CCCC(c2cccc(O)c2)C1` (stereo not drawn), the Potency [1] was 8.91 µM (active), the Potency [2] was 12.6 µM (active) and the outcome [4] was “inactive”. For the same molecule, the outcome [5] was “inactive”.
For `NC(Cn1ccc(=O)[nH]c1=O)C(=O)O` (stereo not drawn), the Potency [1] was “inactive”, the Potency [2] was “inactive” and the Potency [3] was “inactive”. For the same molecule, the outcome [4] was “inactive”.
In the case of `COc1cc(C[C@@H](C)N)c(OC)cc1I`, the Potency [2] is reported as 12.6 µM (active), the Potency [3] is reported as 7.08 µM (active) and the outcome [5] is reported as “inactive”.
For `CCN1C[C@]2(C)CC[C@H](O)[C@@]34[C@@H]5C[C@@H]6[C@@H](OC)C[C@@](O)(C5[C@H]6O)[C@@H](C[C@@H]23)[C@@H]14`, the Potency [1] was “inactive”, the Potency [3] was “inactive” and the outcome [4] was “inactive”.
For `C[C@H]1OC[C@@H](C[N+](C)(C)C)O1`, the Potency [6] was > 46 µM and > 20.6 µM, the Potency [1] was “inactive” and the Potency [2] was “inactive”. For the same molecule, the Potency [3] was “inactive”, the outcome [4] was “inactive” and the outcome [5] was “inactive”.
For `N#CC(=Cc1ccc(O)c(O)c1)C(N)=S`, the Potency [3] was “inactive”.
For `Oc1ccc2c3c1O[C@H]1[C@@H](O)CC[C@@]4(O)C(C2)N(CC2CCC2)CCC314` (stereo partly drawn), the Potency [1] was “inactive”, the Potency [3] was “inactive” and the outcome [4] was “inactive”. The outcome [5] was “inactive”.
With `CCCN1CCC[C@@H](c2cccc(C#N)c2)C1` the Potency [3] was “inactive” and the outcome [4] was “inactive”.
With `CCCN1CCC[C@@H]2Cc3n[nH]cc3C[C@H]21` the Potency [2] was “inactive”, the Potency [3] was “inactive” and the outcome [4] was “inactive”.
For `CCN(CC)C(=O)N[C@@H]1C[C@@H]2c3cccc4[nH]cc(c34)C[C@H]2N(C)C1`, the Potency [1] was 5.62 µM (active) and the Potency [2] was 6.31 µM (active).
With `CCCC[N+]1(C)C2CC(OC(=O)C(CO)c3ccccc3)CC1C1OC12` (stereo not drawn) the Potency [1] was “inactive”, the Potency [2] was “inactive” and the Potency [3] was “inactive”.
With `C[C@]12CC[C@H]3[C@@H](CCC4C[C@H](O)CC[C@@]43C)[C@@H]1CC[C@@H]2O` (stereo partly drawn) the Potency [1] was “inactive”, the Potency [2] was “inactive” and the Potency [3] was “inactive”. The outcome [4] was “inactive” and the outcome [5] was “inactive”.
In the case of `CN1CCC23CCCC[C@H]2C1Cc1ccc(O)cc13` (stereo partly drawn), the Potency [1] is reported as 6.31 µM (active), the Potency [3] is reported as 5.01 µM (active) and the outcome [4] is reported as “inactive”.
For `CCCCN1C2CCC1CC(OC(c1ccc(F)cc1)c1ccc(F)cc1)C2` (stereo not drawn), the Potency [1] was 2 µM (active), the Potency [2] was 1.58 µM (active) and the Potency [3] was 3.98 µM (active).
With `CCCCN=C(N)NC(=N)N` the outcome [9] was “inactive [setting not given]”.
